Experimental data: PubChem BioAssay (EPA / NIEHS)
Activity calls are given as the source filed them. Rule for the calls: active = hit-call score of the fitted dose curve at least 0.9, where 1 is the maximum; inactive = score below 0.9.

assay: ATG_FoxO_CIS: Attagene CIS-FACTORIAL HepG2 Assay for human Forkhead box O (FoxO) (AID 2282943); conditions: HepG2 Attagene cis-reporter, FoxO element, mRNA; actives raise or lower the signal
Description: ATG_CIS is a cell-based, multiplexed-readout assay that uses HepG2, a human liver cell line, with measurements taken at 24 hours after chemical dosing in a 24-well plate.ATG_FoxO_CIS is one of 52 assay component(s) measured or calculated from the ATG_CIS assay. It is designed to make measurements of mRNA induction, a form of inducible reporter, as detected with fluorescence intensity signals by Reverse transcription polymerase chain reaction (RT-PCR) and Capillary electrophoresis technology.Data from the assay component ATG_FoxO_CIS was analyzed into 1 assay endpoint. This assay endpoint, ATG_FoxO_CIS, was analyzed with bidirectional fitting relative to DMSO as the negative control and baseline of activity. Using a type of inducible reporter, measures of mRNA for gain or loss-of-signal activity can be used to understand the reporter gene at the transcription factor-level as they relate to the gene FOXO1 and FOXO3. Furthermore, this assay endpoint can be referred to as a primary readout, because this assay has produced multiple assay endpoints where this one serves a reporter gene function. To generalize the intended target to other relatable targets, this assay endpoint is annotated to the dna binding intended target family, where the subfamily is forkhead box protein.
Human liver HepG2 cells are transiently transfected with multiple reporter transcription units (MRTUs) in 6-well plates using FuGene 6 reagent (Roche; 3 ml FuGene/1 mg DNA). The MRTU constructs are regulated by a cis-regulating element (promoter). […] A major difference between the CIS and TRANS system is that in CIS activities of endogenous TFs are measured, whereas the TRANS assay evaluates changes in activities of exogenous, chimeric NR-Gal4 proteins. […] At the end of 24 hour incubation, total RNA was isolated using TriZol reagent (Invitrogen). The isolated RNA is then reverse-transcribed using oligo(dT) primer and Mo-MLV reverse transcriptase (Invitrogen) with DNAse I (Ambion) treatment for 30 min. The one-tenth of the produced cDNA was amplified by PCR using Taq DNA polymerase (Invitrogen) and two reporter sequence-specific primers. The PCR products were fluorescently labeled by primer extension with 6-arboxyfluorescein (6-FAM) 5'-labeled reporter sequence-specific primer (2 min at 95 C, 20 s at 68 C and 10 min at 72 C) and these products were digested with 5U of HpaI (New England Biolabs) for 2h at 37 C. The fragments were purified using Qiaquick PCR columns (Qiagen), analyzed on an ABI 3130xL genetic analyzer (Applied Biosystems) with peak positions identified by using a set of X-rhodamine (ROX)-labeled MapMarker1000 molecular weight standards (BioVentures). The raw capillary electrophoresis data was processed using Attagraph software (Attagene).

SMILES | outcome
N#Cc1c(Cl)cccc1Cl | inactive
CC1(C)CCC(=Cc2ccc(Cl)cc2)C1(O)Cn1cncn1 (stereo not given) | inactive
Cc1nc(N(C)C)nc(OC(=O)N(C)C)c1C | inactive
CCOc1nc(F)cc2nc(S(=O)(=O)Nc3c(Cl)cccc3Cl)nn12 | inactive
COC(=O)NS(=O)(=O)c1ccc(N)cc1 | inactive
CCOc1cc(C(C)(C)C)ccc1C1COC(c2c(F)cccc2F)=N1 (stereo not given) | inactive
C=C(C)CN(CC)c1c([N+](=O)[O-])cc(C(F)(F)F)cc1[N+](=O)[O-] | inactive
CC(C)N1C(=O)N(c2ccccc2)CSC1=NC(C)(C)C | inactive
Cn1c(-c2ccccc2)cc(-c2ccccc2)[n+]1C | inactive
CO/N=C(/C1=NOCCO1)c1ccccc1Oc1ncnc(Oc2ccccc2Cl)c1F | inactive
CNC(=O)N(C)c1nnc(C(C)(C)C)s1 | inactive
CN=C=S | inactive
CCCCC(C#N)(Cn1cncn1)c1ccc(Cl)cc1 (stereo not given) | inactive
O=C(Nc1ccccc1-c1ccc(Cl)cc1)c1cccnc1Cl | inactive
CC(C)Oc1cccc(NC(=O)c2ccccc2C(F)(F)F)c1 | inactive
CC(C)N1C(=O)c2ccccc2NS1(=O)=O | inactive
CC1(C)CON(Cc2ccccc2Cl)C1=O | inactive
Clc1cccc(C(Cl)(Cl)Cl)n1 | inactive
Cc1c(COC(=O)[C@@H]2[C@H](/C=C(\Cl)C(F)(F)F)C2(C)C)cccc1-c1ccccc1 | inactive
CCOP(=O)(OCC)Oc1nc(Cl)c(Cl)cc1Cl | inactive

SMILES | outcome
COC(=O)NC(=S)Nc1ccccc1NC(=S)NC(=O)OC | inactive
Nc1cnn(-c2ccccc2)c(=O)c1Cl | inactive
CCCC(=NOCC)C1=C(O)CC(CC(C)SCC)CC1=O (stereo not given) | inactive
Clc1nc(Cl)nc(Nc2ccccc2Cl)n1 | inactive
CC(C)NC(=O)N1CC(=O)N(c2cc(Cl)cc(Cl)c2)C1=O | inactive
O=C1C2CC=CCC2C(=O)N1SC(Cl)(Cl)Cl (stereo not given) | inactive
CNC(=O)Oc1cccc2ccccc12 | inactive
CC(C)C1(C)N=C(c2ncccc2C(=O)O)NC1=O (stereo not given) | inactive
CCOc1nc(C(Cl)(Cl)Cl)ns1 | inactive
COP(=O)(OC)O/C(C)=C/C(=O)N(C)C | inactive
CC(C)(C)C(=O)C(Oc1ccc(Cl)cc1)n1cncn1 (stereo not given) | inactive
CC(C)=CC1C(C(=O)OCc2coc(Cc3ccccc3)c2)C1(C)C (stereo not given) | inactive
CN/C(=N\[N+](=O)[O-])NCc1cnc(Cl)s1 | inactive
O=P(O)(O)CCCl | inactive
COCc1cnc(C2=NC(C)(C(C)C)C(=O)N2)c(C(=O)O)c1 (stereo not given) | inactive
COCC(C)N(C(=O)CCl)c1c(C)csc1C (stereo not given) | inactive
Nc1c(Cl)c(F)nc(OCC(=O)O)c1Cl | inactive
COC(=O)c1c(C(F)F)nc(C(F)(F)F)c(C2=NCCS2)c1CC(C)C | inactive
CCN(CC)c1nc(C)cc(OP(=S)(OC)OC)n1 | inactive
CCCCC(O)(Cn1cncn1)c1ccc(Cl)cc1Cl (stereo not given) | inactive
